From PubChem BioAssay
POLB inh: inhibitors of human DNA polymerase beta; Potency, µM (highest dose often 114 µM), actives largely listed as inhibitors; 340,000 compounds, 1.3% hits; P06746; Pol beta primer extension/strand displacement, fluorescence kinetic
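Kinetic readout of DNA synthesis with strand displacement by Pol beta. Compound and 10 nM enzyme sit 15 min at room temperature; 50 nM substrate starts the reaction, read immediately and at 10 min.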
WRN helicase inh: WRN helicase (human) inhibition. WRN helicase unwinding, fluorescent forked duplex, kinetic. 360,000 compounds, 0.46% hits. AID 651768. Potency, µM (top dose mostly 114 µM), most hits filed as inhibitors. Q14191; also: nearly all actives have a fitted effect of over 55% in size
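Enzyme (20 nM final) and test compound sit together 15 min at room temperature before substrate addition. Substrate is a single-forked duplex oligonucleotide (100 nM) labelled with fluorophore and quencher, with 2 mM ATP; helicase unwinding raises red fluorescence, read kinetically.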
Pol eta inh-1: blocks human DNA polymerase eta activity. Q9Y253. recombinant Pol eta, fluorescent DNA replication assay. Potency, µM (doses to about 114 µM), most hits filed as inhibitors. 390,000 compounds, 1.2% hits
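Fluorescent replication assay: 50 nM final substrate added after a 15 min room-temperature compound preincubation with 10 nM enzyme. Signal taken at 0 min and again at 10 min.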
POLI inh: inhibitors of human DNA polymerase iota. Q9UNA4. Pol iota fluorescent replication assay, 10 min. Potency, µM (series often up to 115 µM), hits mostly inhibitors. 390,000 compounds, 1% hits. AID 588590
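Fluorescent replication assay read twice, at 0 min and 10 min after adding 50 nM (final) substrate. Enzyme (10 nM) and compounds were first incubated 15 min at room temperature; enzyme-free buffer wells were negative controls.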
Pol kappa inh-1: DNA polymerase kappa (human) inhibition; purified Pol kappa, fluorescent DNA synthesis assay, 10 min; Q9UBT6; 400,000 compounds, 0.53% hits; Potency, µM (doses to about 107 µM), hits mostly inhibitors
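Readout: fluorescence, taken kinetically at 0 and 10 min. Conditions: 10 nM Pol kappa, 15 min RT compound preincubation, 50 nM substrate final. Controls: enzyme-free buffer wells.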
FEN1 inh-1: human FEN1 inhibition; P39748; Recombinant FEN1 flap cleavage, fluorescence, 15 min; Potency, µM (series often up to 114 µM), usual class: inhibitors; 390,000 compounds, 0.35% hits; also: nearly all actives have a fitted effect of over 65% in size
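Concentration–response screening of FEN1 (10 nM): 15 min compound preincubation at room temperature, reaction started with 50 nM substrate and read at 0 and 15 min. Corrected, normalized data were fitted by a four-parameter Hill equation.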
TbPGK inh: TbPGK inhibition, hit validation; shares compounds with Pol kappa inh-1; TbPGK coupled GAPDH assay, Kinase-Glo luminescence; Potency, µM (highest dose often 57.5 µM), usual class: inhibitors; 500 compounds, 79% hits; AID 686980; also: nearly all actives have a fitted effect of over 65% in size
Pol iota confirm: Inhibitors of human DNA polymerase iota, confirmation; shares compounds with Pol kappa inh-1; Pol iota primer extension, TAMRA/BHQ fluorescence; Potency, µM, hits mostly inhibitors; 1,500 compounds, 77% hits; AID 720496
GALK inh confirm: galactokinase (human) inhibition, confirmation. shares compounds with Pol eta inh-1. purified GALK, Kinase-Glo ATP depletion luminescence. Potency, µM (top dose mostly 115 µM), hits mostly inhibitors. 150 compounds, 70% hits. AID 2015
Redox cycling: counter-screen for GALK inhibitors: redox cycling H2O2 generation; AID 2035; shares compounds with Pol eta inh-1; Phenol red-HRP H2O2 redox cycling, absorbance 600 nm; 150 compounds, 40% hits; Potency, µM (series often up to 115 µM), actives largely listed as inhibitors
HEK293 tox: reduces HEK-293 cell viability in GALK counter-screen; 170 compounds, 10% hits; AID 2547; HEK-293 viability, ATP luminescence (CellTiter-Glo), 24/48 h; shares compounds with Pol eta inh-1; Potency, µM (titrated, usually from 46.1 µM), hits mostly inhibitors
Pol kappa inh-2: Pol kappa (human) inhibition, cherry-pick confirmation | 920 compounds, 76% hits | purified Pol-kappa, fluorescent strand-displacement substrate | Potency, µM, hits mostly inhibitors | AID 720501 | shares compounds with Pol eta inh-1
Pol eta inh-2: confirmation of human DNA polymerase eta inhibitors; shares compounds with Pol eta inh-1; Pol eta primer extension, TAMRA/BHQ fluorescence, 10 min; Potency, µM, hits mostly inhibitors; 2,600 compounds, 64% hits; AID 720502
FEN1 inh-2: confirmation of human FEN1 inhibitors. AID 720498. FEN1 flap cleavage, TAMRA/BHQ2 fluorogenic DNA substrate. Potency, µM, actives largely listed as inhibitors. 880 compounds, 79% hits. shares compounds with FEN1 inh-1; also: nearly all actives have a fitted effect of over 60% in size
Hits are given with their value. An excerpt weighted towards active compounds, which were near 2.4% of everything screened. Calls follow the shape of the dose curve; as a rule, active = well fitted curve in the direction sought with a large enough effect; inconclusive = small, poorly fitted or top-dose-only effect, or another doubt; inactive = no such curve, though single readings can be large; an effect the other way counts as inactive or inconclusive.

Screening COc1cc(/C=C2\SC(=O)N(CC(=O)Nc3cccc(C)c3)C2=O)cc([N+](=O)[O-])c1O returned POLB inh inactive, WRN helicase inh inconclusive, Pol eta inh-1 22.4µM, POLI inh inconclusive, Pol kappa inh-1 inactive, FEN1 inh-1 inconclusive, TbPGK inh inconclusive, Pol iota confirm 75.2, Pol eta inh-2 47.8 and FEN1 inh-2 75.7.
For COc1ccc(CCNC(=O)Cn2nc(C)c3c(C)n(-c4ccc(C)cc4)nc3c2=O)c(OC)c1 the results were POLB inh 35µM, Pol eta inh-1 inconclusive, POLI inh inconclusive, Pol kappa inh-1 inactive, FEN1 inh-1 inconclusive, Pol iota confirm 67, Pol kappa inh-2 27, Pol eta inh-2 85 and FEN1 inh-2 48.
Screening Fc1cc(F)c2nc(Nc3nc4cc5c(cc4s3)OCO5)sc2c1 returned POLB inh inconclusive, WRN helicase inh 28µM, Pol eta inh-1 2.8µM, POLI inh inconclusive, Pol kappa inh-1 inconclusive, FEN1 inh-1 inconclusive, Pol iota confirm inconclusive and FEN1 inh-2 43.
For CN(C)S(=O)(=O)N1CCC(Oc2cccc(C(=O)N3CCCCCC3)c2)CC1 the results were POLB inh inactive, WRN helicase inh inactive, Pol eta inh-1 inactive, POLI inh inactive, Pol kappa inh-1 inactive and FEN1 inh-1 inactive.
CC/C=C/[C@@H](c1ccccc1)[C@H](C)C(O)CC(=O)SC(C)(C)C (stereo partly specified) was read as POLI inh inactive, Pol kappa inh-1 inactive and FEN1 inh-1 inactive.
CC(=O)Nc1sc2c(c1-c1nc3ccccc3s1)CCNC2 was read as Pol iota confirm 21, Pol kappa inh-2 8.4 and FEN1 inh-2 3.4.
For OC[C@@H]1[C@@H](c2ccc(F)cc2)C(c2ccc(F)cc2)=NN1c1ccccc1 the results were Pol kappa inh-1 inactive.
Screening COC/C=C/C1=CC2=CC(=O)C(C)(OC(=O)c3cnc4ccccc4n3)C(=O)C2=CN1C1CC1 (stereo unspecified) returned WRN helicase inh inactive, Pol eta inh-1 inconclusive, POLI inh inconclusive, Pol kappa inh-1 inactive and FEN1 inh-1 inconclusive.
For O=C(O)CSc1cc(NS(=O)(=O)c2cccc([N+](=O)[O-])c2)c2ccccc2c1O the results were POLB inh 79µM, WRN helicase inh 40µM, Pol eta inh-1 22µM, POLI inh 3.2µM, Pol kappa inh-1 inconclusive, FEN1 inh-1 3.2µM, Pol iota confirm 27, GALK inh confirm 33µM, Redox cycling 21µM, HEK293 tox inactive, Pol eta inh-2 27 and FEN1 inh-2 76.
Cn1c2ccccc2c2cc(/C=N/NC(=O)c3cc(O)ccc3O)ccc21 was read as POLB inh 10µM, WRN helicase inh 22.4µM, Pol eta inh-1 10µM, POLI inh 10µM, Pol kappa inh-1 50.1µM, FEN1 inh-1 56.2µM, Pol iota confirm inconclusive and Pol eta inh-2 53.6.
Screening O=C(O)c1ccc(-n2cccc2/C=C2/NC(=O)N(c3cccc(Cl)c3)C2=O)cc1 returned POLB inh 2.2µM, WRN helicase inh inconclusive, Pol eta inh-1 3.5µM, POLI inh 2µM, Pol kappa inh-1 16µM, FEN1 inh-1 40µM, TbPGK inh 5.8µM, Pol iota confirm 3.4, Pol eta inh-2 9.5 and FEN1 inh-2 67.
`CN1/C(=C\C=C2/SC(=S)NC2=O)C(C)(C)c2ccccc21` gave POLB inh 22µM, WRN helicase inh 28µM, Pol eta inh-1 79µM, POLI inh 28µM, Pol kappa inh-1 45µM, FEN1 inh-1 inconclusive, Pol iota confirm 75, Pol kappa inh-2 38, Pol eta inh-2 76 and FEN1 inh-2 67.
For COc1cc(/C=N/NC(=O)c2sc(N)c(C#N)c2C)cc(Br)c1O the results were POLB inh inactive, WRN helicase inh inactive, Pol eta inh-1 inconclusive, POLI inh inconclusive, Pol kappa inh-1 inactive and FEN1 inh-1 inactive.
For O=C(N/N=C/c1ccc(-c2ccc(Cl)c(C(=O)O)c2)o1)c1cc2c(ccc3ccccc32)o1 the results were POLB inh inconclusive, WRN helicase inh 20µM, Pol eta inh-1 11.2µM, POLI inh 17.8µM, Pol kappa inh-1 31.6µM, FEN1 inh-1 39.8µM, Pol iota confirm 75.2, Pol eta inh-2 19 and FEN1 inh-2 21.3.
O=C(c1ccc2c(c1)N(Cc1ccc(Cl)cc1)C(=O)c1ccccc1S2=O)N1CCC(Cc2ccccc2)CC1 (stereo unspecified) was read as POLB inh inactive, Pol eta inh-1 inactive, POLI inh inactive, Pol kappa inh-1 inactive and FEN1 inh-1 inactive.
Cc1cccc(N(C)C(=O)CN(C)S(=O)(=O)c2ccc3[nH]c4c(c3c2)CCCC4)c1 was read as POLB inh inactive, Pol eta inh-1 inactive, POLI inh inactive, Pol kappa inh-1 inactive and FEN1 inh-1 inactive.
